Here are results for 8 compounds from ChEMBL document CHEMBL2218924, “A broad activity screen in support of a chemogenomic map for kinase signalling research and drug discovery” (Biochem J, 2013).

The target of assay [1] is Insulin receptor (Homo sapiens) (UniProt P06213). Conditions: at 10 µM.
Assay [2] has as its target T1, Tyrosine-protein kinase JAK3 (Homo sapiens) (UniProt P52333).
T1 sequence (whole entry): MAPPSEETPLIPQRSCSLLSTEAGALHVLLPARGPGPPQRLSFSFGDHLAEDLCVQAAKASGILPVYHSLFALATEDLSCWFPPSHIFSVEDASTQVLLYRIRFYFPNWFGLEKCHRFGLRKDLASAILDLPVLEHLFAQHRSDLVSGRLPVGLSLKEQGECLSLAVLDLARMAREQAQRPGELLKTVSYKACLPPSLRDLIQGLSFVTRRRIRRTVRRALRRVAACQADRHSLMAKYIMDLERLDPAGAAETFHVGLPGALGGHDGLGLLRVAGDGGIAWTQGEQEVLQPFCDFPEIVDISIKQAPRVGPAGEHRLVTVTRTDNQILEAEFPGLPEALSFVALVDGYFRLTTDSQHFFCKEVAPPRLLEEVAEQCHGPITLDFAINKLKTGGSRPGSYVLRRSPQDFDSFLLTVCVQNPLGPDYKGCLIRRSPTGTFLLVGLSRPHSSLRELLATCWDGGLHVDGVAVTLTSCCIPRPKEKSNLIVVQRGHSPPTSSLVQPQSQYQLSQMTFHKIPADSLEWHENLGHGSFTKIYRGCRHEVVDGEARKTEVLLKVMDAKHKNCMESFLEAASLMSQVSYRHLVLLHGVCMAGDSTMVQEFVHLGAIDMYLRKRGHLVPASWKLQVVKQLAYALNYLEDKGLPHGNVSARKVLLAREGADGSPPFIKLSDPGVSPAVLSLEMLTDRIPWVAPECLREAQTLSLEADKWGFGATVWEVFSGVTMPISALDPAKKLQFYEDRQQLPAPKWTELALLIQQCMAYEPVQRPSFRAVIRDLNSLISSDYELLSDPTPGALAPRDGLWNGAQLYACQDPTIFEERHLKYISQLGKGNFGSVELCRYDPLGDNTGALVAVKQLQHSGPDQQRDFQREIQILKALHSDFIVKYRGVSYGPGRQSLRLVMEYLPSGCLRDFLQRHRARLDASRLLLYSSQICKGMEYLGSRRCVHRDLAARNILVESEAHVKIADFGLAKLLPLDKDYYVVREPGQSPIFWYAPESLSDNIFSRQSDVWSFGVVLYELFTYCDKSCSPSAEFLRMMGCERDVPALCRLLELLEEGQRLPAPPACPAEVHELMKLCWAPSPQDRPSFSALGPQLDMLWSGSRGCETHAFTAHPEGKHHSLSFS
Conditions: at 10 µM.

Assay [3] deals with Mitogen-activated protein kinase 9 (Homo sapiens) (UniProt P45984). The conditions noted are these: at 1 µM.
Sequence of Mitogen-activated protein kinase 9 (Homo sapiens) (P45984 whole entry, looked up): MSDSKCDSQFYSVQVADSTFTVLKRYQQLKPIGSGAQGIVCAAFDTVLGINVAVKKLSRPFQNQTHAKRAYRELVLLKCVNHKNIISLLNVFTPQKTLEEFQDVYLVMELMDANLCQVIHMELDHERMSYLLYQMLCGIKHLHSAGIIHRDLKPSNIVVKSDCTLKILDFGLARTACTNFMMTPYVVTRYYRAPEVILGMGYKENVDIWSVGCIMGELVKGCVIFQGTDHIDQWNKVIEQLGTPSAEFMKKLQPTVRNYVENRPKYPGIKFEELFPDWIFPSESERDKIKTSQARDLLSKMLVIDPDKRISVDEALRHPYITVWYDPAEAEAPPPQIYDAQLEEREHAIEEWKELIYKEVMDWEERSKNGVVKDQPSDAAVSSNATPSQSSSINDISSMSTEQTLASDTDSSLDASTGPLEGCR
Assay [4] shares this target. The conditions noted are these: at 10 µM.
In assay [5] the target is Mitogen-activated protein kinase 10 (Homo sapiens) (UniProt P53779). Conditions: at 1 µM.
Sequence of Mitogen-activated protein kinase 10 (Homo sapiens) (P53779 whole entry): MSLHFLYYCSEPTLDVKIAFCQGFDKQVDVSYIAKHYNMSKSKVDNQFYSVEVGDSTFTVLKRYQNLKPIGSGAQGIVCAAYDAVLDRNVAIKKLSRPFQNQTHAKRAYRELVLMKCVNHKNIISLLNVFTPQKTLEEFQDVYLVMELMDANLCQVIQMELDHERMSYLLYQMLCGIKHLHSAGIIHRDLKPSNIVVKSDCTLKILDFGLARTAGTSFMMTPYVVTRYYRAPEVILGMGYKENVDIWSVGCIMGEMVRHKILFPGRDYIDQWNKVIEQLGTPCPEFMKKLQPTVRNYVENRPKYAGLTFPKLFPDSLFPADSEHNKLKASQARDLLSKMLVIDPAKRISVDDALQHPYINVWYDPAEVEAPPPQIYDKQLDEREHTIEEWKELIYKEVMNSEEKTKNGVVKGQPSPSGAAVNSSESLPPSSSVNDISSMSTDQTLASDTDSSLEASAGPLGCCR
For assay [6], the target named is Interleukin-1 receptor-associated kinase 1 (Homo sapiens) (UniProt P51617). Conditions: at 1 µM.
Sequence of Interleukin-1 receptor-associated kinase 1 (Homo sapiens) (P51617 whole entry, looked up): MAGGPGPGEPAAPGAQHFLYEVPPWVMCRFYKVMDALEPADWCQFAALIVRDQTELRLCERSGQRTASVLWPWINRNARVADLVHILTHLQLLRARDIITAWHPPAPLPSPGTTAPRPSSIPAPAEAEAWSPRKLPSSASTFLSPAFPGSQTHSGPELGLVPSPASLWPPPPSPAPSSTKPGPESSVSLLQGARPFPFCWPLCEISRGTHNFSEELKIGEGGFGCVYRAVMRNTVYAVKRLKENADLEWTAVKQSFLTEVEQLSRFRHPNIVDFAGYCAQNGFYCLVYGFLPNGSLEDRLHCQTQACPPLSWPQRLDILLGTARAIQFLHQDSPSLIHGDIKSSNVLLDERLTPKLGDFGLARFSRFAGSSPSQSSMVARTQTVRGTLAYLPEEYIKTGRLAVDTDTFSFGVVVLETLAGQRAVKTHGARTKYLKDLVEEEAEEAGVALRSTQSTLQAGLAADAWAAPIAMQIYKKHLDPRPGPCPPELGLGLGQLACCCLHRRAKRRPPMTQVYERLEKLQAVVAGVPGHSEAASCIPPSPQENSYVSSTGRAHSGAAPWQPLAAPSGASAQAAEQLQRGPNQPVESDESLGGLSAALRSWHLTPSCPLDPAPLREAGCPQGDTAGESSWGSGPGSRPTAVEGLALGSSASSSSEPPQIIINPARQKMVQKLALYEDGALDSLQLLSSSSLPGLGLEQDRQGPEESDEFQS
The target is the same in assay [7]. The conditions noted are these: at 10 µM.
The target in assay [8] is T2, Interleukin-1 receptor-associated kinase 4 (Homo sapiens) (UniProt Q9NWZ3).
T2 sequence (whole entry): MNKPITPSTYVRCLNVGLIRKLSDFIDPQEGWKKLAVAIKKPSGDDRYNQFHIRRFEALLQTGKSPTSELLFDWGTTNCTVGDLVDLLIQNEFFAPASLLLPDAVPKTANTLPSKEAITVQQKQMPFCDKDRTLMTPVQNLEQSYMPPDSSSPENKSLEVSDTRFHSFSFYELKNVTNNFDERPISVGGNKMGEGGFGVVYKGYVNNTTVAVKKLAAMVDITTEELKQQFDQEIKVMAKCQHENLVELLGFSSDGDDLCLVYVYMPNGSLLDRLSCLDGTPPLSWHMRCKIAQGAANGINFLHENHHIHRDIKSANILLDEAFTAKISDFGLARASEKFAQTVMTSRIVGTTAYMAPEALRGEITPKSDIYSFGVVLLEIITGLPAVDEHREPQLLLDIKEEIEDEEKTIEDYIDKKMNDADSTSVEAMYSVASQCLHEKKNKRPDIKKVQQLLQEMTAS
The conditions noted are these: at 1 µM.

The target in assay [9] is T2, Interleukin-1 receptor-associated kinase 4 (Homo sapiens). The conditions noted are these: at 10 µM.
Assay [10] has as its target Insulin receptor-related protein (Homo sapiens) (UniProt P14616). Conditions: at 10 µM.
In assay [11] the target is T3, Tyrosine-protein kinase ITK/TSK (Homo sapiens) (UniProt Q08881).
T3 sequence (whole entry): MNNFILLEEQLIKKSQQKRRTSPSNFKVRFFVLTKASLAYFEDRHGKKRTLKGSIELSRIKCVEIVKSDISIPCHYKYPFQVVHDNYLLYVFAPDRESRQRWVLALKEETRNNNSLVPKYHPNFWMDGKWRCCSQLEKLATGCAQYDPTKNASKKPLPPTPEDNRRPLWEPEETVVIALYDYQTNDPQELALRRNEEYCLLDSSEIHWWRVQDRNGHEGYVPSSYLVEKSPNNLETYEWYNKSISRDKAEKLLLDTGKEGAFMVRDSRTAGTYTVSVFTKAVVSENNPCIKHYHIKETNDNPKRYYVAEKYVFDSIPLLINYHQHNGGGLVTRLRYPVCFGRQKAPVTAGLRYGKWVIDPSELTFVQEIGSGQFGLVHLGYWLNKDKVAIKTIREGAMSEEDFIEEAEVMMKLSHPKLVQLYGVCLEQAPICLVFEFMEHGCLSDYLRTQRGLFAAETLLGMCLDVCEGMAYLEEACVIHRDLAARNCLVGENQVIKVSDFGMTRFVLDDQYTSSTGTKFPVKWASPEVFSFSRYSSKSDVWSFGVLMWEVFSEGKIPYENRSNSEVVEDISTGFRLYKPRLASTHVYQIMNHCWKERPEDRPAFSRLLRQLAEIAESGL
The conditions noted are these: at 1 µM.

In assay [12] the target is T3, Tyrosine-protein kinase ITK/TSK (Homo sapiens). Conditions: at 10 µM.
Assay [13] addresses Tyrosine-protein kinase JAK2 (Homo sapiens) (UniProt O60674). The conditions noted are these: at 10 µM.
The target of assay [14] is T1, Tyrosine-protein kinase JAK3 (Homo sapiens). Conditions: at 1 µM.
Assay [15] has as its target Mitogen-activated protein kinase 8 (Homo sapiens) (UniProt P45983). The conditions noted are these: at 10 µM.
The target in assay [16] is Insulin receptor (Homo sapiens) (UniProt P06213). The conditions noted are these: at 1 µM.
Assay [17] shares this target. Conditions: at 10 µM. This is another data set of the same source.
Assay [18] deals with Tyrosine-protein kinase JAK2 (Homo sapiens) (UniProt O60674). The conditions noted are these: at 1 µM.
Sequence of Tyrosine-protein kinase JAK2 (Homo sapiens) (O60674 whole entry): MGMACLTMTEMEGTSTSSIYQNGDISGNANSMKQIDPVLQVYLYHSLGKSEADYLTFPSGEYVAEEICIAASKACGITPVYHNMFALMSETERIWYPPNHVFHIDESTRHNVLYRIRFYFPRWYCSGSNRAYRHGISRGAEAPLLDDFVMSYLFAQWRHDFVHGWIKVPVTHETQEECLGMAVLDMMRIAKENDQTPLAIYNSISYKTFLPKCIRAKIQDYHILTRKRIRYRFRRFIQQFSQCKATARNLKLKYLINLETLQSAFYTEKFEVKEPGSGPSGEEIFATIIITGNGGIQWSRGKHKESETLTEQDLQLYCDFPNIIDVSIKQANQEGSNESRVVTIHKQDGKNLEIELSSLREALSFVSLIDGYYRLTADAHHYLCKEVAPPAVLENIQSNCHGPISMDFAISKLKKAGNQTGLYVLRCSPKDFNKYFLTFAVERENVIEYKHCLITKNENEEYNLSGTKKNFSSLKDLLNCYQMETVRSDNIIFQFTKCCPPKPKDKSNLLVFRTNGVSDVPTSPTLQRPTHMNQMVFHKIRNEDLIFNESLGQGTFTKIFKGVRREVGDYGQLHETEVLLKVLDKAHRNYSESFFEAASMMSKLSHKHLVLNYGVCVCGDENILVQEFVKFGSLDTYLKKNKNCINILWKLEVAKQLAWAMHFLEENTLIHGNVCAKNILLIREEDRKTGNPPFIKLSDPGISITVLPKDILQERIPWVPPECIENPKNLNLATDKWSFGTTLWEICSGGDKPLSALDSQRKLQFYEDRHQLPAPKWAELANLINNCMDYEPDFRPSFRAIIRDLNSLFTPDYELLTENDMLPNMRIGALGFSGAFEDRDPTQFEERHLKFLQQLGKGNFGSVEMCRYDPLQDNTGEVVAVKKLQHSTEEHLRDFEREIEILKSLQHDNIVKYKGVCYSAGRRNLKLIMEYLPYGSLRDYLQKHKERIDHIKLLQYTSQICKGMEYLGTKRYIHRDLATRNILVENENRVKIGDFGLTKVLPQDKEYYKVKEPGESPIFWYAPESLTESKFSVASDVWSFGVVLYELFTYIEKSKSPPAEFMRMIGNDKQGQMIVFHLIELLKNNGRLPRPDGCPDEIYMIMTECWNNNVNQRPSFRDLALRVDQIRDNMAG
The target in assay [19] is Mitogen-activated protein kinase 8 (Homo sapiens) (UniProt P45983). The conditions noted are these: at 1 µM.
Sequence of Mitogen-activated protein kinase 8 (Homo sapiens) (P45983 whole entry): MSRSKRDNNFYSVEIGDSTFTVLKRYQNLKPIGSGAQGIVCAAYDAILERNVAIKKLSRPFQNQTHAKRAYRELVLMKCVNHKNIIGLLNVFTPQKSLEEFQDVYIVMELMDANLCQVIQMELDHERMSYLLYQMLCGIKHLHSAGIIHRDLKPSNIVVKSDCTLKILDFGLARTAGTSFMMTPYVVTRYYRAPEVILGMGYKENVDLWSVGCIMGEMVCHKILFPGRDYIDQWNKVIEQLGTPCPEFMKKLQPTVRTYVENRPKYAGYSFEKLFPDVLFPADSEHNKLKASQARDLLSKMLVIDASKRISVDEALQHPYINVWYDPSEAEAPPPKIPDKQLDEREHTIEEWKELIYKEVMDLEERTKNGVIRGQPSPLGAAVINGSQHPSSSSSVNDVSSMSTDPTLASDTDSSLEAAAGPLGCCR
The target in assay [20] is Insulin receptor-related protein (Homo sapiens) (UniProt P14616). The conditions noted are these: at 1 µM.
Sequence of Insulin receptor-related protein (Homo sapiens) (P14616 27-742 limits assumed): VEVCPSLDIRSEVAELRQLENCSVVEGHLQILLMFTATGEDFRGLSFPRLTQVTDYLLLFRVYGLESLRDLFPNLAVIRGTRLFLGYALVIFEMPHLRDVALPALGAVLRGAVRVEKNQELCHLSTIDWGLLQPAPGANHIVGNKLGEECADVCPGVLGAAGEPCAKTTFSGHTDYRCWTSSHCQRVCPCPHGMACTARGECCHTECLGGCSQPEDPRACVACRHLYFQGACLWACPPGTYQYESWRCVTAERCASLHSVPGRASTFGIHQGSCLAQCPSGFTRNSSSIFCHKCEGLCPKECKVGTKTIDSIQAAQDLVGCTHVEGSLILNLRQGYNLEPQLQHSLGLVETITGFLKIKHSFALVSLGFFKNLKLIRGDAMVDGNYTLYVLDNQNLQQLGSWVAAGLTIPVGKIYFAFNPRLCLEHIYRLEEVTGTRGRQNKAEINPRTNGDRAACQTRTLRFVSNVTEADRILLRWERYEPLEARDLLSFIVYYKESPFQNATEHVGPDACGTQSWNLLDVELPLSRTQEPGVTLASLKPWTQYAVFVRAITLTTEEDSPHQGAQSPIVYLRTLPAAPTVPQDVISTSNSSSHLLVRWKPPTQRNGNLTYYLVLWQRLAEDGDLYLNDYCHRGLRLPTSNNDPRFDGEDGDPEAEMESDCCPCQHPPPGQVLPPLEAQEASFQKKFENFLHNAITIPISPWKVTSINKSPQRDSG
Sequence of Insulin receptor-related protein (Homo sapiens) (P14616 747-1297 limits assumed): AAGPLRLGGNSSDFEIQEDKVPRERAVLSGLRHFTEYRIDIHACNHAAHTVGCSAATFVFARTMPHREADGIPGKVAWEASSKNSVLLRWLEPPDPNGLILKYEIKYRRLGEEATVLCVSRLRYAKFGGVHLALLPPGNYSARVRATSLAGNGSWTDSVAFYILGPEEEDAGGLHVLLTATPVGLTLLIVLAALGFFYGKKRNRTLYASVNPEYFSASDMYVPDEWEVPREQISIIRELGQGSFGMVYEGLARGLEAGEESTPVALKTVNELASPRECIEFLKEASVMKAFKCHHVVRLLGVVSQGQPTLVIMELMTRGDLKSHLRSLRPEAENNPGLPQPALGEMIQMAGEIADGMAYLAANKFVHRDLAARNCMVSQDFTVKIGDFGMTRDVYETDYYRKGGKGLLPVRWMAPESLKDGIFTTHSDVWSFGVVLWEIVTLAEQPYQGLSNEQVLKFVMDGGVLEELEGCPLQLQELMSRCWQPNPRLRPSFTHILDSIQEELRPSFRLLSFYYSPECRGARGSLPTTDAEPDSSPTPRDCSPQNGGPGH

Turning to `CN([C@@H](Cc1ccc(OS(=O)(=O)c2cccc3cnccc23)cc1)C(=O)N1CCN(c2ccccc2)CC1)S(=O)(=O)c1cccc2cnccc12`, the residual activity in [1] is 84%; in assay [2] it was 83%; in assay [3], 114%; in [4] it was 114%; in [5] it was 76%.
Regarding `O=c1cc(N2CCNCC2)oc2c(-c3ccccc3)cccc12`, the residual activity worked out at 94% in assay [1]; 92% in [6]; 76% in assay [7]; 93% in assay [8]; 96% in assay [9]; 70% in assay [10]. Further, the residual activity in assay [11] worked out at 83%; in [12] it was 93%; in assay [13], 101%; in assay [14], 94%; in assay [2], 78%; in assay [15] it was 84%. Besides, the figures for the residual activity in assay [4] and in assay [5] were 97% and 73%, respectively.
`O=C(Nc1ccc(Cl)cc1)c1ccccc1NCc1ccncc1`: the residual activity came out at 79% in assay [1]; 102% in [16]; 100% in assay [17]; 129% in [18]; 74% in assay [13]; 120% in assay [19]. Besides, the residual activity in [15] was 129%; in assay [5], 72%.
For `N#C/C(=C\c1ccc(O)c(O)c1)C(=O)NCc1ccccc1`, the residual activity in assay [1] was 89%; in assay [16], 100%; in assay [17], 85%; in assay [7], 81%; in [9], 100%; in [20] it was 88%. The residual activity was determined as 85% in assay [10], 104% in assay [11] and 104% in assay [12].
As for `CC(C)[C@H](CO)Nc1nc(Nc2cc(N)cc(Cl)c2)c2ncn(C(C)C)c2n1`, the residual activity was 50% in [1]; 55% in assay [16]; 6% in [17]; 94% in [6]; 49% in [7]; 39% in assay [8]. Also, the residual activity amounted to 7% in assay [9], 87% in [2] and 82% in assay [5].
As to `N#Cc1c(NC(=O)c2cccc3ccccc23)sc2c1CCCC2`, the residual activity was determined as 92% in assay [17]; 94% in assay [6]; 95% in assay [7]; 96% in [8]; 72% in assay [9]; 72% in [10]. Moreover, the residual activity worked out at 92% in [13], 58% in assay [3], 74% in assay [4] and 8% in assay [5].
Turning to `Cn1sc(=O)n(Cc2ccccc2)c1=O`, the residual activity in [1] is 82%; in assay [16], 96%; in assay [17], 93%; in [8], 74%; in assay [9], 76%; in [11], 97%. Also, the residual activity in [12] came out at 83%; in assay [18] it was 91%; in [13], 98%; in [19] it was 89%; in [15], 88%; in assay [3], 91%. For the same compound, the residual activity amounted to 93% in assay [4] and 75% in [5].
Regarding `CCOC(=O)c1c(C)[nH]c(/C=C2\C(=O)Nc3ccccc32)c1C`, the residual activity in [1] turned out to be 96%; in assay [16], 84%; in assay [17], 93%; in assay [6], 94%; in assay [7] it was 99%; in assay [8] it was 97%. For the same compound, the residual activity stood at 49% in assay [9]; 93% in assay [20]; 81% in assay [10]; 79% in assay [11]; 99% in [12]; 92% in assay [18]. In addition, the residual activity in [13] amounted to 100%.
